Screening results (PubChem BioAssay)
FAS TE block: FAS thioesterase domain inhibitors, primary screen, biochemical, fluorescence intensity, uHTS. inhibition, % at 15 µM. AID 602261, 2012. 360,000 compounds, 0.67% hits. Fatty acid synthase (Homo sapiens), P49327. recombinant FAS-TE, OMFH fluorogenic substrate, fluorescence endpoint;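 active means compounds whose normalised, plate-corrected inhibition of enzyme fluorescence in the single-dose primary screen is 50% or more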
PKD1 kinase inh: inhibitors of human PKD1 kinase, biochemical, fluorescence polarization | PKD1 kinase fluorescence polarization assay | AID 797, 2007 | 200,000 compounds, 0.056% hits | Serine/threonine-protein kinase D1 (Homo sapiens), Q15139 | inhibition, % (concentration not given with the values); in the data active means inhibition above about 50%
p97 inhibitor: inhibitors of human p97 ATPase, primary screen, biochemical; Transitional endoplasmic reticulum ATPase (Homo sapiens), P55072; 220,000 compounds, 0.42% hits; inhibition, % at 8 µM; recombinant p97 ATPase, Kinase-Glo ATP luminescence, 3 h; in the data active means inhibition above about 15%
Redox H2O2 prof: compounds producing H2O2 with reducing agent – biochemical, NIH compound library profiling, artefact control for MLSCN library redox annotation, primary screen. 200,000 compounds, 0.03% hits. AID 878, 2007. DTT-dependent redox cycling H2O2, phenol red/HRP absorbance; 100% = 100 µM peroxide control, 0% = buffer. activation, % at 10 µM;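 active means activation of at least 50% relative to the plate's high and low controls in the primary single-dose screen; inactive means activation below 50%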;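 further: compound incubated with DTT at 0.8 mM final as the reducing agent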
SUMO HTRF inh: inhibitors of in vitro SUMOylation cascade, primary screen, biochemical, HTRF, uHTS; HTRF SUMOylation assay, SAE1/SAE2 + UBC9; inhibition, % at 35 µM; 290,000 compounds, 0.36% hits; AID 2006, 2009; in the data active means inhibition above about 50%, passing the limit was not always enough
Furin inhibitor: human furin inhibitors, primary screen, biochemical, fluorescence intensity; P09958; purified furin, fluorogenic substrate cleavage; inhibition, % at 20 µM or 30 µM; 220,000 compounds, 0.061% hits; AID 463115, 2010; in the data active means inhibition above about 25%
Target sequence (P09958 108-714 limits assumed): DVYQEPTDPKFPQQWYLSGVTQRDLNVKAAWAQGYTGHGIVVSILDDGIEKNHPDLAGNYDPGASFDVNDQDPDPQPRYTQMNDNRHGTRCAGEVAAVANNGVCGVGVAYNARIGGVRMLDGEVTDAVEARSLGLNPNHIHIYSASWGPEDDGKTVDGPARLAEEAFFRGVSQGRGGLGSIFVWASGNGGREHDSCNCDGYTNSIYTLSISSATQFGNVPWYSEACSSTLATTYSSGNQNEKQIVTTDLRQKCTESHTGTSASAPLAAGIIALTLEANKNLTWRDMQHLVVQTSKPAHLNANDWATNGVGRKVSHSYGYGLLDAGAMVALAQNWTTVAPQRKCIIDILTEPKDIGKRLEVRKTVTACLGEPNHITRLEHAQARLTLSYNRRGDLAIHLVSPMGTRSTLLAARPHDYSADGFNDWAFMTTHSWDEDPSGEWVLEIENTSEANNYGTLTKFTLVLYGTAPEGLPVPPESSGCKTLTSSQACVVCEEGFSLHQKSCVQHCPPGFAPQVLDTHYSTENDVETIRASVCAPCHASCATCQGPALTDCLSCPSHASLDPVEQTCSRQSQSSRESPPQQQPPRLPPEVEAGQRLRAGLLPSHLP
p97 confirm: p97 ATPase inhibitors, retest, confirmation, biochemical. shares compounds with p97 inhibitor. recombinant p97 ATPase, Kinase-Glo ATP luminescence. inhibition, % at 8 µM. 760 compounds, 44% hits;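 active means percent inhibition of p97 ATPase above a set limit, the primary screen's mean plus 3 SD, cut at about 15% in these data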
FAS-TE conf: FAS thioesterase domain inhibitors, confirmation, biochemical, fluorescence intensity, single concentration | shares compounds with FAS TE block | recombinant FAS-TE, OMFH fluorogenic substrate | inhibition, % at 15 µM | 2,300 compounds, 45% hits | AID 624325, 2012;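 active means compounds inhibiting the enzyme by at least 50% at 15 µM in any one of the replicates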
Numbers stand for hits; - = inactive; . = no result given; ! = not confirmed by another sample. A selection: hits, their analogues and other compounds. The true share with any hit is near 1.2%.

SMILES	FAS TE block	PKD1 kinase inh	p97 inhibitor	Redox H2O2 prof	SUMO HTRF inh	Furin inhibitor	FAS-TE conf	others
CCN(CC(=O)Nc1ccc2c(c1)OCCO2)C(=O)C(C)Oc1ccc(Cl)cc1 (configuration not stated)	-	.	.	.	.	.	.
Cc1ccc(NC(=O)C(C)c2ccc([N+](=O)[O-])cc2)cc1Cl (configuration not stated)	59.0	-	-	-	-	-	-
Cc1cc(C)c2c(=O)n3c(nc2c1)C(Cc1ccccc1)NC(=O)c1cc2ccccc2cc1-3 (configuration not stated)	86	.	.	.	.	.	-
O=C(NNS(=O)(=O)c1ccc([N+](=O)[O-])cc1)c1ccc([N+](=O)[O-])cc1	74	.	.	.	-	.	77
Cn1c(-c2ccccc2)cnc1NCc1cccc([N+](=O)[O-])c1	71	.	.	.	-	.	67
O=C1C(Cc2ccccc2)Nc2ncnc(N3CCN(c4ccccc4)CC3)c2N1Cc1ccc(Br)cc1 (configuration not stated)	83!	.	.	.	.	.	-
Cc1ccccc1C(=O)Nc1nc2c(C)csc2c(=O)s1	51.0	.	38.7	.	-	-	-	p97 confirm=37.5
Cc1cc(C)cc(N(CC(=O)N2CCn3c2nc2ccccc23)S(=O)(=O)c2c(C)noc2C)c1	65	-	-	-	-	-	-
Cc1csc2c(=O)sc(NC(=O)c3ccc(F)cc3Cl)nc12	84.0	.	16.9	.	-	-	-	p97 confirm=19.5
C=CCC[C@@H](Cc1ccc(F)cc1)C(=O)OC[C@@H](Cc1c[nH]c2ccccc12)NC(=O)[C@@H](CC=C)CC(=O)N[C@H](CO)Cc1ccccc1	-	.	.	.	.	.	.
COCCNC(=O)C1(C)CCCN(CCSc2ccccc2)C1 (configuration not stated)	-	.	.	.	.	.	.
CCOC1=C2[C@@H](CN(S(=O)(=O)c3ccc(C)cc3)[C@H]2c2ccccc2F)[C@H]2C(=O)N(c3ccccc3)C(=O)[C@H]2C1	-	.	.	.	.	.	.
Cc1nn(-c2ccccn2)c2c1C(c1ccccc1Cl)C1=C(N2)c2ccccc2C1=O (configuration not stated)	53	-	-	-	-	-	-
Cc1ccc(C)c(CN2C(=O)c3ccccc3S(=O)(=O)c3ccc(C(=O)N4CCN(C)CC4)cc32)c1	-	.	.	.	-	.	.
COC(=O)c1cc(NC(=S)NCc2ccc(Cl)cc2)cc(C(=O)OC)c1	50.9	-	-	-	-	-	-
COc1cc(C(=O)N/N=C/c2coc3ccc(Cl)cc3c2=O)ccc1O	59	.	.	.	-	.	66
COc1ccccc1N1CC(C(=O)Nc2cc(C(F)(F)F)ccc2N2CCCC2)CC1=O (configuration not stated)	63	.	.	.	.	.	65
O=c1c2ccccc2oc2ccc(NCCCN3CCOCC3)cc12	-	.	.	.	-	.	.
CCc1ccc(OCC(=O)N2CCc3ccccc32)cc1	-	.	.	.	-	.	.
C[C@@H]1CN([C@H](C)CO)C(=O)c2cccc(NC(=O)NC3CCCCC3)c2O[C@@H]1CN(C)C(=O)Nc1ccc(C(F)(F)F)cc1	77	.	.	.	.	.	70
COc1ccccc1N1CCN(c2ccc3c(c2)S(=O)(=O)c2cccc(C(=O)NCc4ccc(F)cc4)c2C3=O)CC1	51	.	.	.	.	.	-
CN1CCN(C(=O)c2cccc3c(-c4ccc(F)c(F)c4)coc23)CC1	-	.	.	.	.	.	.
COc1cc2cc(CCOC(=O)c3ccco3)oc(=O)c2cc1OC	-	.	.	.	.	.	.
CCOc1ccc(S(=O)(=O)NCCC(=O)NCC(c2ccco2)N2CCCCC2)cc1 (configuration not stated)	-	.	.	.	.	.	.
N#Cc1c(N)n(C2OC(CO)C(O)C2O)c2ncnc(N)c12 (configuration not stated)	-	.	.	.	.	.	.
SMILES	FAS TE block	PKD1 kinase inh	p97 inhibitor	Redox H2O2 prof	SUMO HTRF inh	Furin inhibitor	FAS-TE conf	others
O=[N+]([O-])c1c(Nc2ccccn2)cc(Cl)c2nonc12	62	.	-	.	93	-	-
CCOc1cc(/C=C(\C#N)C(=O)Nc2ccccc2C(=O)O)ccc1OC(=O)c1ccc(C)cc1	80	.	.	.	-	.	-
Cc1ccc2c(c1)N(CC(=O)NCCCN1CC(C)CC(C)C1)C(=O)c1cccnc1O2 (configuration not stated)	-	.	.	.	-	.	.
COc1ccc(C(=O)OCC(=O)Nc2ccccc2)cc1[N+](=O)[O-]	61.8	-	-	-	-	-	46.5
CSc1ccc(CN2C(=O)C(C)Oc3c(C(C)=O)cccc32)cc1 (configuration not stated)	-	.	.	.	.	.	.
COC(=O)CCCn1cc(CN2CC(N3CCCCC3)CS2(=O)=O)nn1 (configuration not stated)	-	.	.	.	.	.	.
CCOC1=C2[C@H](c3ccc(CC)cc3)N(S(=O)(=O)c3ccc(C)cc3)C[C@H]2n2c(=O)n(-c3ccccc3)c(=O)n2C1	-	.	.	.	.	.	.
CCCCCCCCOC(=O)C1=C(C)Nc2nnnn2C1c1cccs1 (configuration not stated)	62	-	-	-	-	-	-
CCn1c(SCCN2CCCCC2)nc2c1c(=O)n(C)c(=O)n2C	-	.	.	.	.	.	.
COC(=O)c1ccccc1NC(=O)CC(NCc1ccccc1)C(=O)O (configuration not stated)	.	-	-	-	.	-	.
CCN(CC)CCNC(=O)c1nn(-c2ccc(Cl)cc2)c2c1CCc1cc(OC)ccc1-2	-	.	.	.	.	.	.
CCOC(=O)N1CCC(N2C(=O)c3ccccc3C2Nc2cc(OC)c(OC)c(OC)c2)CC1 (configuration not stated)	-	-	-	-	-	-	.
CC(NC(=O)CC(c1ccccc1)c1cc(Cl)ccc1O)c1ccccc1 (configuration not stated)	50.3	-	15.3	-	-	-	-	p97 confirm=-
COC(=O)c1cc(C(=O)NCc2ccc3c(c2)OCO3)cc([N+](=O)[O-])c1	59	.	.	.	-	.	71
Nc1nc2c(ncn2[C@@H]2O[C@H](CNCC3=Cc4cc(O)ccc4OC3)[C@@H](O)[C@H]2O)c(=O)[nH]1	-	.	.	.	.	.	.
Cc1ccc(-c2nnc(SCC(=O)N/N=C/c3c(C)nn(-c4ccccc4)c3C)n2-c2ccccc2)cc1	-	-	-	-	-	-	.
